{"source": "PubChem BioAssay AID1259422", "about": "(The Scripps Research Institute Molecular Screening Center, 2018)", "note": "Hit rate of the full screen: of about 640,000 compounds, about 9,300 (1.5%) were called active. No stated cut-off is given here; in the data, active means inhibition above about 32%; inactive means the rest. Shown is part of a subset that was picked to be rich in actives.", "data": [{"assay": "TEAD-YAP interaction inhibition, primary screen, TEAD-YAP interaction inhibitor project, luminescence, HEK-TIYL cells (AID 1259422);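 further: 0% = median of test compound wells and 100% = reference inhibitor wells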", "conditions": "TEAD-Gal4/YAP UAS-luciferase luminescence, at 9.12 µM, active compounds read high", "values": [{"smiles": "C/C(CC(=O)NC1CCCCC1)=N\\NC(=O)c1ccncc1", "inhibition": "2.69% (inactive)"}, {"smiles": "Cc1ccc(NC(=O)/N=C/c2sc(=O)[nH]c2O)cc1", "inhibition": "-3.99% (inactive)"}, {"smiles": "Clc1ccc(Cn2ncc3c(NCc4cccnc4)ncnc32)cc1", "inhibition": "19.8% (inactive)"}, {"smiles": "Cc1ccc(C(=O)NCCNc2ccc([N+](=O)[O-])cc2Cl)cc1", "inhibition": "34.1% (active)"}, {"smiles": "Cc1cccc(Nc2nc(-c3ccc(I)cc3)cs2)c1", "inhibition": "-33.1% (inactive)"}, {"smiles": "Cc1ncn(-c2ccc(Nc3nccc(N4CCc5[nH]ncc5C4)n3)cc2)n1", "inhibition": "49.9% (active)"}, {"smiles": "Cc1nc(N)sc1-c1csc(Nc2ccc(O)cc2)n1", "inhibition": "2.78% (inactive)"}, {"smiles": "O=[N+]([O-])c1ccc(-c2csc(=NCc3cccnc3)n2-c2ccccc2)cc1", "inhibition": "-0.76% (inactive)"}, {"smiles": "Cc1cnnn1-c1ccc(Nc2nccc(-c3cc(C#N)cc(N4CCOCC4)c3)n2)cc1", "inhibition": "1.73% (inactive)"}, {"smiles": "COc1ccc2c(c1)CC(C(=O)Nc1nc3ccc(-c4cn[nH]c4C)cc3s1)CO2", "note": "(stereo not given)", "inhibition": "53.5% (active)"}, {"smiles": "Cn1ncc([N+](=O)[O-])c1C(=O)Nc1ccc2nc(NC(=O)C3CCCCC3)sc2c1", "inhibition": "66.2% (active)"}, {"smiles": "COc1ccc(C2CC(C(F)(F)F)n3ncc(C(=O)NCc4cccs4)c3N2)cc1OC", "note": "(stereo not given)", "inhibition": "-29.4% (inactive)"}, {"smiles": "Cc1occc1C(=O)Nc1cccc(F)c1", "inhibition": "-4.37% (inactive)"}, {"smiles": "COc1ccc(CCNc2nc(-c3c(C)noc3C)nc3c2ncn3-c2ccsc2)cc1", "inhibition": "-2.43% (inactive)"}, {"smiles": "Fc1ccc(Nc2ncnc3c2cnn3-c2ccccc2)cc1", "inhibition": "-36.2% (inactive)"}, {"smiles": "O=C1Nc2cc(C(=O)N3CCN(c4ccccn4)CC3)ccc2Nc2ccccc21", "inhibition": "11.1% (inactive)"}, {"smiles": "Cc1ccc2nc(-c3ccncc3)cc(C(=O)Nc3ccc4c(c3)OCCO4)c2c1", "inhibition": "43.3% (active)"}, {"smiles": "Cc1cccc(C(=O)Nc2ccc(C(=O)N/N=C/c3ccc(O)cc3)cc2)c1", "inhibition": "-12.2% (inactive)"}, {"smiles": "Cc1c(/C=N\\NC(=O)c2cc3ccccc3o2)c2ccccc2n1C", "inhibition": "49.3% (active)"}, {"smiles": "COc1ccc(S(=O)(=O)Oc2ccc(C=O)cc2)cc1", "inhibition": "12.9% (inactive)"}, {"smiles": "CCc1nc2nonc2c2nc3ccccc3n12", "inhibition": "-7.01% (inactive)"}, {"smiles": "COc1ccc(CNCc2c(C(=O)O)[nH]c3ccccc23)cc1", "inhibition": "-5.51% (inactive)"}, {"smiles": "CCOc1ccc(C2Oc3c(Br)cc(Br)cc3C=C2[N+](=O)[O-])cc1OC", "note": "(stereo not given)", "inhibition": "86% (active)"}, {"smiles": "CCOC(=O)N1CCC(N2C(=O)c3ccc(C(=O)NCC(OC)OC)cc3C2=O)CC1", "inhibition": "10.6% (inactive)"}, {"smiles": "Fc1ccccc1-c1nc(NCC2CCCO2)c2ccccc2n1", "note": "(stereo not given)", "inhibition": "25.9% (inactive)"}, {"smiles": "CCN(CC)CCn1c(=S)sc2c(=O)n(-c3ccccc3OC)c(SCc3ccccc3Cl)nc21", "inhibition": "-5.55% (inactive)"}, {"smiles": "COc1ccc(Cl)cc1NC(=O)c1cnc(N2CCN(c3ncccn3)CC2)c2ccccc12", "inhibition": "12.9% (inactive)"}, {"smiles": "Cc1cnc(-c2c(C)noc2C)nc1Nc1ccc(N2CCOCC2)cc1", "inhibition": "-11.4% (inactive)"}, {"smiles": "CCCC(=O)Nc1ccccc1NC(=O)Cc1ccccc1", "inhibition": "-1.49% (inactive)"}, {"smiles": "CN(c1ccc(C(=O)Nc2cc(F)cc(F)c2)cc1[N+](=O)[O-])C1CCCCC1", "inhibition": "-5.53% (inactive)"}, {"smiles": "CC12CCC(C(=O)N(NC(=O)c3ccccc3O)C1=O)C2(C)C", "note": "(stereo not given)", "inhibition": "74.3% (active)"}, {"smiles": "COc1c(C)cccc1C1=N/C(=C\\c2cccc([N+](=O)[O-])c2)C(=O)O1", "inhibition": "9.8% (inactive)"}, {"smiles": "Cc1nc(C)n(-c2ccc(Nc3cc(-n4ccnn4)ccn3)cc2)n1", "inhibition": "1.02% (inactive)"}, {"smiles": "O=[N+]([O-])c1ccc(OCc2nnc(SCCN3CCOCC3)n2-c2ccccc2)cc1", "inhibition": "3.41% (inactive)"}, {"smiles": "O=C(CNC(=O)c1ccco1)N/N=C/c1ccc(F)cc1", "inhibition": "2.91% (inactive)"}, {"smiles": "O=C(c1cc(-c2ccncc2)nc2ccccc12)N1CCN(c2ccccc2)CC1", "inhibition": "57% (active)"}, {"smiles": "CC1CCCC/C1=N/NC(=O)CNc1ccc(Cl)cc1Br", "note": "(stereo not given)", "inhibition": "3.05% (inactive)"}, {"smiles": "Cc1ccc(C2C=C(c3ccc(C(C)C)cc3)Nc3nnnn32)cc1", "note": "(stereo not given)", "inhibition": "-3.93% (inactive)"}, {"smiles": "CC(=O)Nc1ccc2nc(NC(=O)c3cc4cc([N+](=O)[O-])ccc4s3)sc2c1", "inhibition": "16.6% (inactive)"}, {"smiles": "Cc1ccccc1-n1c(SCC(=O)NNC(=O)c2ccco2)nnc1-c1cccnc1", "inhibition": "-12% (inactive)"}, {"smiles": "COc1cccc(C(=O)NC(=S)Nc2cccc(C(=O)O)c2)c1", "inhibition": "30.7% (inactive)"}, {"smiles": "O=C(COc1coc(CN2CCN(c3ccccc3F)CC2)cc1=O)N1CCCCCC1", "inhibition": "-0.51% (inactive)"}, {"smiles": "O=C(NC1CCCC1)c1ccc(N2CCC(NCCc3ccco3)CC2)cc1", "inhibition": "-1.18% (inactive)"}, {"smiles": "O=C(Nc1ccc2c3c(cccc13)CC2)c1cc([N+](=O)[O-])cc([N+](=O)[O-])c1", "inhibition": "-9.02% (inactive)"}, {"smiles": "O=C(Nc1cccc(Br)c1)c1ccccc1[N+](=O)[O-]", "inhibition": "-3.71% (inactive)"}, {"smiles": "O=[N+]([O-])c1ccc(S(=O)(=O)NCCSCc2ccco2)cc1", "inhibition": "6.05% (inactive)"}, {"smiles": "C/C(=N\\NC(=O)c1ccc(CSc2nc(C)cc(C)n2)cc1)c1ccccc1O", "inhibition": "10.2% (inactive)"}, {"smiles": "COC(=O)c1ccccc1Nc1c(-c2ccc(C)c(C)c2)c(=O)c1=O", "inhibition": "5.02% (inactive)"}, {"smiles": "O=c1cc(-c2ccccc2)[nH]c2nc(Cl)ccc12", "inhibition": "50.5% (active)"}, {"smiles": "COc1ccc(N2CCN(C(=O)COc3ccccc3OC)CC2)cc1", "inhibition": "1.61% (inactive)"}, {"smiles": "CCN1CCN(CC(=O)NCc2ccccc2Cl)C(=O)C1=O", "inhibition": "2.39% (inactive)"}, {"smiles": "C=CCNC(=O)Cn1cnc2c([nH]c3ccc(C)cc32)c1=O", "inhibition": "3.72% (inactive)"}, {"smiles": "COc1ccc(CCNc2nc3ccc(C)cc3n3cnnc23)cc1OC", "inhibition": "-9.92% (inactive)"}, {"smiles": "Cc1ccc(OCC(=O)Nc2nc(-c3ccccc3)cs2)c(Br)c1", "inhibition": "5.91% (inactive)"}, {"smiles": "O=C(CCCn1c(=S)[nH]c2ccccc2c1=O)NCc1cccc(Cl)c1", "inhibition": "3.21% (inactive)"}, {"smiles": "Cc1cccc(NC(=O)c2ccc(F)c(S(=O)(=O)N(C)C3CCCCC3)c2)c1", "inhibition": "-12.6% (inactive)"}, {"smiles": "CCOc1ccc2c(=O)c(-c3ccc4c(c3)OCCCO4)c(C)oc2c1", "inhibition": "-7.66% (inactive)"}, {"smiles": "COc1ccccc1C(=O)Nc1nc(C)cs1", "inhibition": "80.1% (active)"}, {"smiles": "O=C(Nc1ccc(-c2nc3cc(Cl)ccc3o2)cc1)c1ccc(-c2ccc(Cl)cc2)o1", "inhibition": "-100% (inactive)"}, {"smiles": "CC1CN(CC(=O)NCc2cc(-c3ccccc3)on2)Cc2ccccc2O1", "note": "(stereo not given)", "inhibition": "-5.63% (inactive)"}]}]}
